VP16 counter = Gal4-VP16 reporter inhibition counter-screen; AID 2546; Potency, µM (series often up to 53.6 µM), without a hit: at the highest dose activity, negative = inhibition, usual class: inhibitors; 310,000 tested, 3.5% active; Drosophila S2 Gal4-VP16 UAS-luciferase, luminescence, 20 h;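 further: Gal4-VP16 expression switched on by copper sulfate through the metallothionein promoter; potency means the concentration at half of the fitted maximal effect; nearly all actives have a fitted effect of over 50% in size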
DT40 TDP1 no CPT = qHTS for Inhibitors of human tyrosyl-DNA phosphodiesterase 1 (TDP1): qHTS in cells in absence of CPT; DT40 Tdp1-/- hTDP1 cells, no CPT, ATP luminescence, 48 h; Potency, µM (highest dose often 46.2 µM), without a hit: at the highest dose activity change, negative = growth inhibition, most hits filed as inhibitors; 420,000 tested, 15% active; AID 686978, 2013; further: potency means the concentration at half of the fitted maximal effect; nearly all actives have a fitted effect of over 55% in size
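No-CPT arm: Tdp1-/-;hTDP1 DT40 cells (400/well) plus compounds, incubated ≥48 hr at 37 °C. Readout CellTiter-Glo luminescence.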
RORgamma inh = ROR gamma (mouse) transcription inhibition. Potency, µM (series often up to 53.6 µM), inactives show at the highest dose activity change, negative = inhibition, hits mostly inhibitors. P51450. AID 2551. 310,000 tested, 5.4% active. Drosophila S2 Gal4-RORgamma UAS-luciferase reporter, 20 h; further: potency means the concentration at half of the fitted maximal effect; nearly all actives have a fitted effect of over 60% in size
Target sequence (P51450 whole entry, looked up, the tested form may be a part): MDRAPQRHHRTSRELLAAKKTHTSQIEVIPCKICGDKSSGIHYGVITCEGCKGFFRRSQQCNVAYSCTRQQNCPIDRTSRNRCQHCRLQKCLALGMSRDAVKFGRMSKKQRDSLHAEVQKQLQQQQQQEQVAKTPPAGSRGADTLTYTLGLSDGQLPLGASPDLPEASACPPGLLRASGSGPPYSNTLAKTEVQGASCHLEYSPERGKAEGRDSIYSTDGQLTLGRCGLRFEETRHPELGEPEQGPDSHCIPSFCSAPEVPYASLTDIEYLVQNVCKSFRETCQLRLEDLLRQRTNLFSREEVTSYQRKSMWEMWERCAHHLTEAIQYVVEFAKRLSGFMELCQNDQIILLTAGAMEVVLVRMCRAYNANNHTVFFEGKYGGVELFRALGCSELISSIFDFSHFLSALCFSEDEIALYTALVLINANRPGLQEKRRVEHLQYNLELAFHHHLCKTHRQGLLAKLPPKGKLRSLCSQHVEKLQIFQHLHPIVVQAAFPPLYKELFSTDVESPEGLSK
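In this cell-based reporter format, copper sulfate (700 uM final) drives Gal4–ROR gamma fusion expression from a metallothionein promoter in Drosophila Schneider cells; compounds preincubated 1 hr, reporter read after 20 hr at ambient temperature.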
IL-1B inflam inh = blocks inflammasome-driven IL-1 beta release; THP-1 LPS/ATP IL-1B secretion, AlphaLISA, 16 h; hits give low values; 360,000 tested, 4.7% active; activity change, % at 57.5 µM; in the data active means activity change below about -50%; inconclusive means mostly about -30% to -49%
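THP-1 cells pretreated 1 hr with compounds (up to 57.5 uM final), then stimulated with LPS (250 ng/mL final) plus ATP (1.25 mM final); secreted IL-1B measured by AlphaLISA after 16 hr, decreased signal indicating inhibition.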
ELG1 repair inh = inhibitors of ELG1-dependent DNA repair in HEK293T cells | 330,000 tested, 2.3% active | Potency, µM (highest dose often 46.1 µM), for the others: top-dose activity change, negative = inhibition, most hits filed as inhibitors | HEK293T ELG1-luciferase reporter, luminescence, 16 h; DNA damage induced by 5-fluorouridine; further: potency means the concentration at half of the fitted maximal effect; nearly all actives have a fitted effect of over 55% in size
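Overnight (16 hr) co-exposure of 2,000 cells/well to 5-fluorouridine and compound at 37 °C preceded detection. Luciferase was quantified via ONE-Glo luminescence; loss of signal denotes inhibition.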
DT40 TDP1 CPT = growth inhibition of DT40 Tdp1-/-;hTDP1 cells with camptothecin (screen for TDP1 inhibitors). chicken DT40 Tdp1-/-;hTDP1 cells + 20 nM CPT, ATP luminescence, 48 h. Potency, µM (top dose mostly 46.2 µM), for inactives: top-dose activity change, negative = growth inhibition, actives largely listed as inhibitors. 420,000 tested, 12% active; further: potency means the concentration at half of the fitted maximal effect; nearly all actives have a fitted effect of over 55% in size
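Chicken DT40 Tdp1-/- cells complemented with human TDP1, 400 cells/well, exposed to compounds plus 20 nM camptothecin for at least 48 h at 37 C; viability read as ATP content by CellTiter-Glo luminescence.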
The depositor's hits bear a star; [ ] = remark or other dose. A selection: hits, their analogues and other compounds. The true share with any hit is near 21%. Unless noted, the call rests on the fitted dose curve; in most records, active means well fitted curve in the direction sought with a large enough effect; inconclusive means small, poorly fitted or top-dose-only effect, or another doubt; inactive means no such curve, though single readings can be large; an effect the other way counts as inactive or inconclusive. On the % scale 0 is the no-effect control and ±100 the full control effect.

Screening Oc1ccccc1N1CCN(c2ncnc3scc(-c4ccccc4)c23)CC1 returned VP16 counter -2.6%, DT40 TDP1 no CPT 23.1µM*, RORgamma inh 89.7%, IL-1B inflam inh inconclusive, ELG1 repair inh 18.3µM* and DT40 TDP1 CPT inconclusive.
Screening COc1ccc(-n2nc(C(=O)NCC(=O)Nc3cccc(Cl)c3)c3ccccc3c2=O)cc1OC returned VP16 counter 11.2µM*, DT40 TDP1 no CPT 14.6µM*, RORgamma inh inconclusive, IL-1B inflam inh 1.7, ELG1 repair inh inconclusive and DT40 TDP1 CPT 14.6µM*.
Screening Cc1cc(N2CCN(C(C(=O)NC3CCCC3)c3ccc(-c4ccccc4)cc3)CC2)c2ccccc2n1 (stereo not drawn) returned DT40 TDP1 no CPT 8.2µM*, IL-1B inflam inh 4.4 and DT40 TDP1 CPT 7.31µM*.
Screening CCOc1ccccc1NC(=O)c1sc2ncn(CC(=O)N3CCOCC3)c(=O)c2c1C returned VP16 counter -5.3%, DT40 TDP1 no CPT -28.4%, RORgamma inh -11.3%, IL-1B inflam inh 9.8, ELG1 repair inh -25.4% and DT40 TDP1 CPT 5.3%.
For Cc1ccc(F)c(CNC(=O)C2(C)CCCN2C(=O)C(C)C)c1F (stereo not drawn) the results were DT40 TDP1 no CPT -16.9%, IL-1B inflam inh 23.5 and DT40 TDP1 CPT -29.5%.
O=C(NC(=S)N1CCCC(C(F)(F)F)C1)c1ccc(F)cc1 (stereo not drawn) was read as VP16 counter 0.708µM*, DT40 TDP1 no CPT 23.1µM*, RORgamma inh 0.562µM*, IL-1B inflam inh -23.0, ELG1 repair inh 1.8% and DT40 TDP1 CPT 18.4µM*.
CCN1CCN(C(c2ccc(C(F)(F)F)cc2)c2ccc3cccnc3c2O)CC1 (stereo not drawn) was read as VP16 counter 1.26µM*, DT40 TDP1 no CPT 16.4µM*, RORgamma inh 1.12µM*, IL-1B inflam inh -74.3*, ELG1 repair inh 22.5% and DT40 TDP1 CPT inconclusive.
For Cc1coc2c(C)c3oc(=O)c(CCC(=O)NCCC(=O)O)c(C)c3cc12 the results were VP16 counter -3.4%, DT40 TDP1 no CPT -0.8%, RORgamma inh 10.7%, IL-1B inflam inh -10.7, ELG1 repair inh 4.4% and DT40 TDP1 CPT 23.2%.
Screening Cn1c(=O)c2c(nc(OC3CCCC3)n2C)n(C)c1=O returned DT40 TDP1 no CPT -0.3%, IL-1B inflam inh -21.6 and DT40 TDP1 CPT 6.5%.
For CC(C)(C)C(=O)Nc1sc(-c2ccccc2)cc1C(=O)O the results were VP16 counter -3.6%, DT40 TDP1 no CPT inconclusive, RORgamma inh inconclusive, IL-1B inflam inh -77.7*, ELG1 repair inh inconclusive and DT40 TDP1 CPT inconclusive.
For Cc1ccc(-c2ccc(S(=O)(=O)NCC3CCCO3)cc2)cc1 (stereo not drawn) the results were VP16 counter -17.2%, DT40 TDP1 no CPT inconclusive, RORgamma inh inconclusive, IL-1B inflam inh 22.2, ELG1 repair inh -11.1% and DT40 TDP1 CPT inconclusive.
For O=C(CSc1nccn1Cc1ccccc1)Nc1ccc2c(c1)OCCO2 the results were DT40 TDP1 no CPT -16.6% and DT40 TDP1 CPT 7.6%.
Screening Cc1ccc(CCNC(=O)Cn2ncc3c(=O)oc4ccccc4c32)cc1 returned DT40 TDP1 no CPT -17.1% and DT40 TDP1 CPT 0.8%.
Screening COc1ccccc1CNC(=O)C12CC3CC(CC(C3)C1)C2 returned VP16 counter -1.3%, DT40 TDP1 no CPT inconclusive, RORgamma inh -9.4%, IL-1B inflam inh 11.8, ELG1 repair inh 7.3% and DT40 TDP1 CPT inconclusive.
Screening COc1ccccc1CNC(=O)c1cc2ccc3ccc(C)[nH]c3c2n1 returned DT40 TDP1 no CPT 16.4µM* and DT40 TDP1 CPT 18.4µM*.
Screening Cc1cccc(-n2cnc(C(=O)N/N=C\c3ccc(Br)cc3)c2)n1 returned VP16 counter 0.7%, DT40 TDP1 no CPT -11.2%, RORgamma inh -12.7%, IL-1B inflam inh -12.7, ELG1 repair inh -11.9% and DT40 TDP1 CPT 4.3%.
`CCOC(=O)[C@]12CCC=C1N(Cc1ccco1)C(=O)[C@H](CC(=O)NCc1cccs1)C2` gave DT40 TDP1 no CPT -5.4%, IL-1B inflam inh 7.0 and DT40 TDP1 CPT -8.8%.
Screening CCOc1ccccc1NC(=O)c1nnn(CC(=O)Nc2cc(C)cc(C)c2)c1N returned VP16 counter -4.3%, DT40 TDP1 no CPT 1.5%, RORgamma inh 1.0%, IL-1B inflam inh 31.5, ELG1 repair inh inconclusive and DT40 TDP1 CPT -16.5%.
`Cn1c(C(=O)Nc2ccc3c(c2)OCCO3)cc2c(=O)n(C)c3ccccc3c21` gave VP16 counter 2.6%, DT40 TDP1 no CPT 11.6µM*, RORgamma inh 30.4%, IL-1B inflam inh -68.6*, ELG1 repair inh inconclusive and DT40 TDP1 CPT 13µM*.
CCC1=Nc2cc(C(=O)NCCc3ccc(OC)c(OC)c3)ccc2Sc2ccccc21 was read as DT40 TDP1 no CPT 23.1µM* and DT40 TDP1 CPT 16.4µM*.
Screening Cc1ccc(-n2ncc3c2CCCC3NC(=O)c2ocnc2C)cc1C (stereo not drawn) returned VP16 counter 7.08µM*, DT40 TDP1 no CPT 7.31µM*, RORgamma inh 21.0%, IL-1B inflam inh -2.7, ELG1 repair inh inconclusive and DT40 TDP1 CPT 10.3µM*.
`COc1ccccc1C(=O)N1CCN(c2nc3cc(C)c(C)cc3cc2C#N)CC1` gave VP16 counter 5.6%, DT40 TDP1 no CPT 16.4µM*, RORgamma inh 31.0%, IL-1B inflam inh -67.1*, ELG1 repair inh 23.1µM* and DT40 TDP1 CPT 18.4µM*.
Screening O=C(Nc1nc2ccccc2[nH]1)c1cccc(Br)c1 returned VP16 counter 5.01µM*, DT40 TDP1 no CPT inconclusive, RORgamma inh 2.24µM*, IL-1B inflam inh 9.1, ELG1 repair inh inconclusive and DT40 TDP1 CPT inconclusive.
O=S(=O)(c1ccccc1C(F)(F)F)N1CCN(c2nc(-c3cccs3)nc3ccccc23)CC1 was read as DT40 TDP1 no CPT 11.2µM* and DT40 TDP1 CPT 12.6µM*.
`Cc1ccc(S(=O)(=O)NCC(c2ccc(N(C)C)cc2)N2CCc3ccccc32)cc1C` (stereo not drawn) gave DT40 TDP1 no CPT 23.1µM* and DT40 TDP1 CPT inconclusive.
For Cc1ccc(OCCCN2CCOCC2)cc1 the results were VP16 counter 2.2%, DT40 TDP1 no CPT -1.8%, RORgamma inh 9.6%, IL-1B inflam inh 1.2, ELG1 repair inh 20.9% and DT40 TDP1 CPT 18.2%.
For COc1ccc(CC(=O)Nc2ccc(-c3nc4ccccc4s3)c(C)c2)cc1OC the results were DT40 TDP1 no CPT 25.9µM* and DT40 TDP1 CPT inconclusive.
